What all share (test): PBM; 200 nM protein, PBS
Settings in all cases: dsDNA, one strand shown

For assay [1], the target named is NKX2-5 (Homo sapiens, UniProt P52952 125-210, R139K).
Assay [2] concerns the target HOXD13 (Homo sapiens, UniProt P35453 263-343, T313R).
Assay [3] addresses HOXD13 (Homo sapiens, UniProt P35453 263-343).
The target of assay [4] is HOXD13 (Homo sapiens, UniProt P35453 263-343, T313A).
The target in assay [5] is NKX2-5 (Homo sapiens, UniProt P52952 125-210).
Assay [6] concerns the target T1, NKX2-6 (Homo sapiens, UniProt A6NCS4 118-204, R150C).
T1 sequence: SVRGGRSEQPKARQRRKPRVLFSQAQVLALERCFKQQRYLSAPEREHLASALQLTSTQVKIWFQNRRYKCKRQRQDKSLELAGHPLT

Assay [7] has as its target NKX3-2 (Homo sapiens, UniProt P78367 192-278, P234S).
Assay [8] addresses NKX3-2 (Homo sapiens, UniProt P78367 192-278).
Assay [9] addresses T2, NKX2-6 (Homo sapiens, UniProt A6NCS4 118-204).
T2 sequence: T1 sequence with C33R

Assay [10] deals with T3, NKX2-6 (Homo sapiens, UniProt A6NCS4 118-204, F151L).
T3 sequence: T1 sequence with C33R, F34L

Assay [11] has as its target ALX1 (Homo sapiens, UniProt Q15699 118-204, L144V).
Assay [12] has as its target ALX1 (Homo sapiens, UniProt Q15699 118-204, L144R).
For assay [13], the target named is ALX1 (Homo sapiens, UniProt Q15699 118-204).
Assay [14] concerns the target ALX3 (Homo sapiens, UniProt O95076 139-225, N203Q).
Assay [15] deals with ALX3 (Homo sapiens, UniProt O95076 139-225).
In assay [16] the target is ALX3 (Homo sapiens, UniProt O95076 139-225, L168Q).
Assay [17] deals with ALX3 (Homo sapiens, UniProt O95076 139-225, L168V).
The target in assay [18] is ALX3 (Homo sapiens, UniProt O95076 139-225, N203S).

Numbering of substitutions follows the chain as printed.

Chain of NKX2-5 (Homo sapiens, UniProt P52952 125-210) (P52952 125-210): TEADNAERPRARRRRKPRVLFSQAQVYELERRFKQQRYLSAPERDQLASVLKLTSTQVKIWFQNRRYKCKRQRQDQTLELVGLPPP
Chain of NKX3-2 (Homo sapiens, UniProt P78367 192-278) (P78367 192-278): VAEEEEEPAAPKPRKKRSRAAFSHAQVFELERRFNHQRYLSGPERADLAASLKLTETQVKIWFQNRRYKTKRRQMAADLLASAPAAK
Chain of NKX3-2 (Homo sapiens, UniProt P78367 192-278, P234S) (P78367 192-278 P234S): as the sequence (P78367 192-278) above, with P43S counted along it
Chain of NKX2-5 (Homo sapiens, UniProt P52952 125-210, R139K) (P52952 125-210 R139K): as the sequence (P52952 125-210) above, with R15K counted along it
Chain of HOXD13 (Homo sapiens, UniProt P35453 263-343) (P35453 263-343): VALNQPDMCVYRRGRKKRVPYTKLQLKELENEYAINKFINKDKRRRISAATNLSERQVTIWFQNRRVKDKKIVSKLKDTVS
Chain of ALX3 (Homo sapiens, UniProt O95076 139-225, N203Q) (O95076 139-225 N203Q): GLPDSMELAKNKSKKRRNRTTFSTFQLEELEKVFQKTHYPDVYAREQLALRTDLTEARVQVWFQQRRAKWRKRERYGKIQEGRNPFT
Chain of ALX3 (Homo sapiens, UniProt O95076 139-225, L168Q) (O95076 139-225 L168Q): as the sequence (O95076 139-225 N203Q) above, with L30Q, Q65N counted along it
Chain of HOXD13 (Homo sapiens, UniProt P35453 263-343, T313R) (P35453 263-343 T313R): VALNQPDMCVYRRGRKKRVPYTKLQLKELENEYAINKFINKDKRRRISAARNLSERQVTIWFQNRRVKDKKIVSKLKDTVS
Chain of ALX3 (Homo sapiens, UniProt O95076 139-225, L168V) (O95076 139-225 L168V): as the sequence (O95076 139-225 N203Q) above, with L30V, Q65N counted along it
Chain of ALX1 (Homo sapiens, UniProt Q15699 118-204) (Q15699 118-204): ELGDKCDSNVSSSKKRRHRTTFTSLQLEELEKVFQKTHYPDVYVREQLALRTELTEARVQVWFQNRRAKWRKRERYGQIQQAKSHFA
Chain of ALX3 (Homo sapiens, UniProt O95076 139-225, N203S) (O95076 139-225 N203S): as the sequence (O95076 139-225 N203Q) above, with Q65S counted along it
Chain of ALX3 (Homo sapiens, UniProt O95076 139-225) (O95076 139-225): as the sequence (O95076 139-225 N203Q) above, with Q65N counted along it
Chain of ALX1 (Homo sapiens, UniProt Q15699 118-204, L144R) (Q15699 118-204 L144R): as the sequence (Q15699 118-204) above, with L27R counted along it
Chain of ALX1 (Homo sapiens, UniProt Q15699 118-204, L144V) (Q15699 118-204 L144V): as the sequence (Q15699 118-204) above, with L27V counted along it
Chain of HOXD13 (Homo sapiens, UniProt P35453 263-343, T313A) (P35453 263-343 T313A): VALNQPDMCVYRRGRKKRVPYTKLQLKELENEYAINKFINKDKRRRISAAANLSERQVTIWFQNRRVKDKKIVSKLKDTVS

Consider CAGGTCGC, for which the binding signal in [1] is 9.22 upbm affinity estimate (log intensity, higher = more binding, comparable within an allelic series); in [2] it was 9.62 upbm affinity estimate (log intensity, higher = more binding, comparable within an allelic series); in assay [3], 9.82 upbm affinity estimate (log intensity, higher = more binding, comparable within an allelic series); in assay [4] it was 9.97 upbm affinity estimate (log intensity, higher = more binding, comparable within an allelic series); in assay [5], 9.21 upbm affinity estimate (log intensity, higher = more binding, comparable within an allelic series).

With CTGGCCGA, the binding signal is 8.94 upbm affinity estimate (log intensity, higher = more binding, comparable within an allelic series) in assay [1]; 9.45 upbm affinity estimate (log intensity, higher = more binding, comparable within an allelic series) in assay [6]; 8.74 upbm affinity estimate (log intensity, higher = more binding, comparable within an allelic series) in [5].

GAAGTGGA: the binding signal was 11.7 upbm affinity estimate (log intensity, higher = more binding, comparable within an allelic series) in assay [1]; 11.3 upbm affinity estimate (log intensity, higher = more binding, comparable within an allelic series) in [6]; 12.5 upbm affinity estimate (log intensity, higher = more binding, comparable within an allelic series) in [7]; 11.8 upbm affinity estimate (log intensity, higher = more binding, comparable within an allelic series) in assay [5]; 12.6 upbm affinity estimate (log intensity, higher = more binding, comparable within an allelic series) in assay [8].

CAAGTGGG: the binding signal in [1] was 12.3 upbm affinity estimate (log intensity, higher = more binding, comparable within an allelic series); in assay [6], 11.7 upbm affinity estimate (log intensity, higher = more binding, comparable within an allelic series); in assay [5], 12.3 upbm affinity estimate (log intensity, higher = more binding, comparable within an allelic series).

With AAGTGGCC, the binding signal is 12.4 upbm affinity estimate (log intensity, higher = more binding, comparable within an allelic series) in assay [1]; 11.6 upbm affinity estimate (log intensity, higher = more binding, comparable within an allelic series) in [6]; 13.3 upbm affinity estimate (log intensity, higher = more binding, comparable within an allelic series) in assay [9]; 10.5 upbm affinity estimate (log intensity, higher = more binding, comparable within an allelic series) in assay [10]; 12.9 upbm affinity estimate (log intensity, higher = more binding, comparable within an allelic series) in assay [7]; 12.4 upbm affinity estimate (log intensity, higher = more binding, comparable within an allelic series) in assay [5]. Also, the binding signal in assay [8] was 13.1 upbm affinity estimate (log intensity, higher = more binding, comparable within an allelic series).

As to CACTTAGG, the binding signal in assay [1] was 12.6 upbm affinity estimate (log intensity, higher = more binding, comparable within an allelic series); in assay [6], 11.7 upbm affinity estimate (log intensity, higher = more binding, comparable within an allelic series); in assay [9] it was 13.5 upbm affinity estimate (log intensity, higher = more binding, comparable within an allelic series); in assay [10], 10.8 upbm affinity estimate (log intensity, higher = more binding, comparable within an allelic series); in [7], 12.9 upbm affinity estimate (log intensity, higher = more binding, comparable within an allelic series); in [5] it was 12.5 upbm affinity estimate (log intensity, higher = more binding, comparable within an allelic series). Besides, the binding signal in assay [8] was 13 upbm affinity estimate (log intensity, higher = more binding, comparable within an allelic series).

For the sequence CCAGCAGG, the binding signal in assay [1] was 8.6 upbm affinity estimate (log intensity, higher = more binding, comparable within an allelic series); in assay [11], 6.58 upbm affinity estimate (log intensity, higher = more binding, comparable within an allelic series); in [12], 6.51 upbm affinity estimate (log intensity, higher = more binding, comparable within an allelic series); in [13] it was 6.53 upbm affinity estimate (log intensity, higher = more binding, comparable within an allelic series); in [5], 8.77 upbm affinity estimate (log intensity, higher = more binding, comparable within an allelic series).

Take CGACCTCG: the binding signal in assay [1] was 9.01 upbm affinity estimate (log intensity, higher = more binding, comparable within an allelic series); in [14], 7.77 upbm affinity estimate (log intensity, higher = more binding, comparable within an allelic series); in [15], 7.62 upbm affinity estimate (log intensity, higher = more binding, comparable within an allelic series); in assay [16] it was 7.78 upbm affinity estimate (log intensity, higher = more binding, comparable within an allelic series); in assay [17] it was 7.74 upbm affinity estimate (log intensity, higher = more binding, comparable within an allelic series); in assay [18], 7.75 upbm affinity estimate (log intensity, higher = more binding, comparable within an allelic series). Further, in [5], the binding signal is 9.16 upbm affinity estimate (log intensity, higher = more binding, comparable within an allelic series).

For the sequence CACACTTA, the binding signal in [1] was 12.5 upbm affinity estimate (log intensity, higher = more binding, comparable within an allelic series); in [6], 11.7 upbm affinity estimate (log intensity, higher = more binding, comparable within an allelic series); in [9], 13.5 upbm affinity estimate (log intensity, higher = more binding, comparable within an allelic series); in assay [10], 10.9 upbm affinity estimate (log intensity, higher = more binding, comparable within an allelic series); in assay [7] it was 12.6 upbm affinity estimate (log intensity, higher = more binding, comparable within an allelic series); in assay [5] it was 12.4 upbm affinity estimate (log intensity, higher = more binding, comparable within an allelic series). Besides, in [8], the binding signal is 12.7 upbm affinity estimate (log intensity, higher = more binding, comparable within an allelic series).

Turning to CGTTCCGC, the binding signal in assay [1] was 8.99 upbm affinity estimate (log intensity, higher = more binding, comparable within an allelic series); in assay [9], 9.44 upbm affinity estimate (log intensity, higher = more binding, comparable within an allelic series); in assay [10], 9.27 upbm affinity estimate (log intensity, higher = more binding, comparable within an allelic series); in assay [5] it was 8.75 upbm affinity estimate (log intensity, higher = more binding, comparable within an allelic series).

For GCGGCCAC, the binding signal in assay [1] is 8.75 upbm affinity estimate (log intensity, higher = more binding, comparable within an allelic series); in assay [6], 9.34 upbm affinity estimate (log intensity, higher = more binding, comparable within an allelic series); in assay [5], 8.78 upbm affinity estimate (log intensity, higher = more binding, comparable within an allelic series).

For TAAGTGCA, the binding signal in assay [1] was 12.6 upbm affinity estimate (log intensity, higher = more binding, comparable within an allelic series); in [6] it was 11.9 upbm affinity estimate (log intensity, higher = more binding, comparable within an allelic series); in assay [9] it was 13.5 upbm affinity estimate (log intensity, higher = more binding, comparable within an allelic series); in assay [10] it was 10.9 upbm affinity estimate (log intensity, higher = more binding, comparable within an allelic series); in assay [7] it was 12.8 upbm affinity estimate (log intensity, higher = more binding, comparable within an allelic series); in [5], 12.4 upbm affinity estimate (log intensity, higher = more binding, comparable within an allelic series). For the same sequence, in assay [8], the binding signal was 12.9 upbm affinity estimate (log intensity, higher = more binding, comparable within an allelic series).
